# PAX8 inh HTS: lowers PAX8-driven luciferase in RMG-I cells; 360,000 compounds, 1.2% hits; RMG-I TPO-luciferase reporter, SteadyGlo, 24 h; inhibition, % at 12.6 µM;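 active = mean replicate inhibition at least 60% with every replicate also reaching 60%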;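 also: luciferase light reporting Pax8 driven TPO promoter activity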
# PGC1a acetyl inh: modulators of PGC1a acetylation; U2OS PGC1a acetylation, AlphaScreen anti-acetyl-lysine; with virally co-expressed GCN5 acetyltransferase; inhibition, % at 15.6 µM; 350,000 compounds, 0.17% hits; AID 651687;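 active = every replicate shows inhibition of at least 40%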
# SIRT5 block: blocks human SIRT5 desuccinylation of peptide | Purified SirT5, succinyl-peptide AMC, trypsin-coupled fluorescence | inhibition, % at 15 µM | Q9NXA8 | 330,000 compounds, 1.1% hits | AID 652115; in the data active = inhibition above about 15%
# Target sequence (Q9NXA8 whole entry, looked up): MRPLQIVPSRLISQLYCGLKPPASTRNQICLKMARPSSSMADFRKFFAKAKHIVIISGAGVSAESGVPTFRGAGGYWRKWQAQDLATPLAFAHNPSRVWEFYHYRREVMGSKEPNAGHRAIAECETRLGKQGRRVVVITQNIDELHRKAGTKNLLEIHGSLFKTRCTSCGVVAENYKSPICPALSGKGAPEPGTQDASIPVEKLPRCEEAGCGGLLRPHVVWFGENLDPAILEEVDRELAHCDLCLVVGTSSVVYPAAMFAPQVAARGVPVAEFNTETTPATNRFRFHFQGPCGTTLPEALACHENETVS
# EWS-Fli inh: blocks EWS/Fli oncoprotein-driven transcription | A673 NR0B1-luciferase reporter, viability-normalised | inhibition, % at 12.6 µM | 350,000 compounds, 0.67% hits | AID 651661;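 active = mean inhibition of at least 50% after viability correction, with every replicate also passing that limit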;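 also: firefly luciferase signal divided by Alamar Blue viability fluorescence both relative to DMSO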
# LGR2 antag: inhibitors of bursicon-induced Drosophila LGR2 receptor cAMP signaling; HEK293 LGR2, CRE-luciferase, bursicon-stimulated, 4 h; inhibition, % at 9.99 µM; 380,000 compounds, 0.35% hits;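 active = drop in luminescence signal, shown as inhibition above about 50% in the replicate tests, limit read from the data, passing the limit was not always enough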;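 also: agonist challenge used bursicon conditioned medium at about half maximal strength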
# rRNA inh HTS: inhibitors of bacterial rRNA selective over humanized ribosomes. 350,000 compounds, 1.6% hits. E. coli WT GFP vs humanized-ribosome RFP mutants, fluorescence, 24 h; active compounds read low; DMSO median 0, no signal -100. AID 720706. GFP signal change (wild-type ribosome), % (test concentration not listed);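 active = significant combined selectivity score with lowered wild-type GFP, culture density cut under 30%, mutant RFP and density less affected; inactive = any of these conditions unmet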
# Numbers stand for hits; n = inactive; u = inconclusive; x = no result shown; ! = not active in a repeat. Hits are enriched below; roughly 3.4% of the tested compounds scored in any of these assays.
SMILES,PAX8 inh HTS,PGC1a acetyl inh,SIRT5 block,EWS-Fli inh,LGR2 antag,rRNA inh HTS
COCCOC(=O)N1C(=O)[C@@]2(c3ccccc31)[C@H](c1ccccc1OCCO)N1[C@H](c3ccccc3)[C@H](c3ccccc3)OC(=O)[C@H]1[C@@H]2C(=O)N1CCN(c2ncccn2)CC1,n,x,n,n,x,x
COCC(=O)Nc1ccc2c(c1)C(=O)N(C)C[C@@H](OC)[C@H](C)CN(Cc1ccncc1)[C@@H](C)CO2,n,n,n,n,n,n
O=C(CCCSc1nc2ccccc2s1)NCc1ccc2c(c1)OCO2,n,x,n,n,n,-28
CCC(=O)N(C)C[C@H]1Oc2cc(C#CCC3CCCC3)ccc2S(=O)(=O)N([C@@H](C)CO)C[C@@H]1C,n,n,n,u,n,n
CN(C)C(=O)[C@H]1[C@H](CO)[C@H]2Cn3c(ccc(-c4ccccc4)c3=O)[C@@H]1N2CCc1ccccc1,x,x,n,n,n,n
C[C@@H]1CN([C@H](C)CO)C(=O)c2cc(NS(=O)(=O)c3cn(C)cn3)ccc2O[C@H]1CN(C)CC1CCCCC1,x,n,17,n,n,n
CNC[C@H]1Oc2c(NC(C)=O)cccc2C(=O)N(C)C[C@@H]1C,x,x,x,x,x,n
CCCCC(=O)NC(c1ccc(C(C)C)cc1)c1ccc2cccnc2c1O (centres undefined),85,x,n,n,n,n
CCCCCCCNC(=O)c1ccc(N2CCC3(CC2)OCCO3)c([N+](=O)[O-])c1,n,x,n,n,n,-25.5
COc1ccc([C@H]2CC(=O)C[C@@H](CCn3cc(-c4cccnc4)nn3)O2)cc1,n,x,33.3,n,n,n
COc1ccc(NC(=O)N2CCCCN3[C@H](CO)[C@@H](c4ccc(C5=CCCCC5)cc4)[C@H]3C2)cc1,n,n,n,n,n,n
C[C@@H]1CN([C@H](C)CO)S(=O)(=O)c2ccc(-c3ccc(C(=O)N(C)C)cc3)cc2O[C@H]1CN(C)C(=O)C1CC1,x,n,x,n,n,n
CN(C)C(=O)[C@@H]1[C@@H](CO)[C@@H]2Cn3c(ccc(-c4ccccc4)c3=O)[C@H]1N2CCc1ccccc1,x,x,29,n,n,n
CCCn1nnnc1NCc1ccccc1F,n,n,n,n,n,n
CC(C)NC(=O)N(C)C[C@H]1OCCCC[C@@H](C)Oc2ccc(NC(=O)CCC(F)(F)F)cc2C(=O)N([C@@H](C)CO)C[C@H]1C,n,n,n,x,n,n
COc1ccc(NC(=O)N(C)C[C@H]2Oc3ncc(C#CC(C)C)cc3C(=O)N([C@@H](C)CO)C[C@H]2C)cc1,x,n,n,n,n,n
O=C(C[n+]1cc(-c2ccc(Br)cc2)n2c1CCCCC2)c1ccccc1,75,n,n,n,n,n
COc1ccc(N2CC(O)(c3ccc(OC(F)F)cc3)[N+]3=C2CCCC3)cc1 (centres undefined),n,n,n,n,n,n
CC(=O)Nc1sc2c(c1-c1nc3ccccc3s1)CN(C(C)C)CC2,n,51.9,n,54.2,102.1,n
Cc1cccc2sc(NC(=O)C3CC3)nc12,n,x,24,n,n,n
COc1ccccc1S(=O)(=O)N1CC[C@@H]2[C@@H](CO)N(C)c3ccc(-c4ccccc4)cc3[C@@H]21,u,n,n,n,n,n
COc1ccc2c3c(n(C)c2c1)[C@H](CO)N(C(=O)c1cnccn1)CC31CCN(C(=O)c2ccncc2)CC1,x,n,n,n,n,n
Cc1ccc(S(=O)(=O)c2nc(S(=O)(=O)c3ccccc3)sc2N2CCN(CCO)CC2)cc1,71,n,n,n,n,n
OC[C@@H]1[C@H](c2ccc(C3=CCCC3)cc2)[C@H]2CN(CCC(F)(F)F)CCCCN12,n,n,n,n,x,x
Cc1ccc2[nH]cc(/C=C/c3cc[n+](C)cc3)c2c1,78,x,n,60,n,n
SMILES,PAX8 inh HTS,PGC1a acetyl inh,SIRT5 block,EWS-Fli inh,LGR2 antag,rRNA inh HTS
Cc1ccc(CSc2ncnc3onc(C)c23)cc1,n,x,n,n,n,n
CCCNC(=O)N(C)C[C@H]1Oc2ncc(-c3ccncc3)cc2C(=O)N([C@H](C)CO)C[C@H]1C,x,n,n,n,n,n
O=C(O)CC1S/C(=N/N=C/c2ccc(Br)cc2)N(c2ccccc2)C1=O (centres undefined),n,75.2,n,n,x,n
COC(=O)c1cc(NC(=O)c2cc(-c3ccccc3Cl)oc2C(F)(F)F)ccc1N1CCOCC1,n,n,n,n,n,-32
COCCCNC(=O)C(=O)Nc1ccc2c(c1)N(S(=O)(=O)c1cccs1)CCC2,n,n,n,63,n,n
COc1ccc(S(=O)(=O)N(C)C[C@H]2OCCCC[C@H](C)Oc3ccc(NC(=O)Nc4ccc(F)cc4)cc3C(=O)N([C@H](C)CO)C[C@H]2C)cc1,n,n,16.6!,n,n,n
COC(=O)c1cc(NC(=O)c2cc(-c3ccc(Cl)cc3)oc2C(F)(F)F)ccc1N1CCOCC1,n,n,n,n,n,n
CCOC(=O)C1CN(S(=O)(=O)c2ccccc2)c2cc(S(=O)(=O)CC)ccc2O1 (centres undefined),n,49.7,x,x,x,x
C[C@H]1CN([C@@H](C)CO)C(=O)c2cc(/C=C/c3ccccc3)cnc2O[C@@H]1CN(C)C(=O)c1ccccc1,x,n,n,n,n,n
C[C@H](CO)N1C[C@H](C)[C@H](CN(C)C(=O)c2cc(-c3ccccc3)on2)OCc2cnnn2CCCC1=O,n,n,18!,n,n,n
Nc1ncn([C@H]2C[C@H](O)[C@@H](CO)O2)c(=O)n1,107,n,n,n,n,x
O=C(Nc1ccc(F)cc1)Nc1ccc(N2CCCC2)c(S(=O)(=O)Nc2ccccc2Cl)c1,88,x,n,n,x,x
O=C1c2ccccc2C(=O)c2c(NCc3cccnc3)cccc21,n,n,x,x,x,x
C/C=C/c1ccc([C@H]2[C@@H](CO)N(C(C)=O)C23CN(C(=O)c2ccc(F)cc2)C3)cc1,n,n,n,n,n,n
CC(C)CNC(=O)[C@@]1(c2ccc([N+](=O)[O-])cc2)CC(=O)N(CC23CC4CC(CC(C4)C2)C3)[C@@H]1c1ccc(CO)cc1,n,x,n,n,x,x
C[C@@H]1CCCCO[C@H](CN(C)C(=O)Nc2ccc(C(F)(F)F)cc2)[C@@H](C)CN([C@H](C)CO)C(=O)c2cc(NS(=O)(=O)c3ccc(Cl)cc3)ccc2O1,n,n,n,n,n,n
Cc1ccccc1CN1CCN(Cc2ccc3cccc(F)c3n2)CC1CCO (centres undefined),n,n,36,n,n,n
Cc1coc2c(C)c3oc(=O)c(CC(=O)N[C@@H](CC(C)C)C(=O)O)c(C)c3cc12,n,n,n,n,n,n
Oc1cccc(NC(=S)N=Nc2c(O)[nH]c3ccccc23)c1,n,n,n,n,n,-54

# Screening data from PubChem BioAssay.
